This note sets out measurements from PubChem BioAssay (NCATS).

Experiment [1] concerns the target Rap guanine nucleotide exchange factor 3 (Homo sapiens) (UniProt O95398). As to the kind of experiment: Confirmatory qHTS for antagonist of cAMP-regulated guanine nucleotide exchange factor 3 (EPAC1) (AID 1645880). Note: nearly all actives have a fitted effect of over 55% in size. Note: potency is the fitted concentration of half-maximal effect. The gist of the method: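 Released BODIPY-GDP fluoresces less than Rap1-bound BODIPY-GDP; the signal is followed at 480/540 nm at 5-min intervals over 30 min, after 5 min at room temperature. Reactions contain 100 nM EPAC1, 250 nM RAP1B-BODIPY-GDP and 50 uM GDP; results are normalized to ATA and DMSO.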

Experiment [2] shares this target. As to the kind of experiment: Confirmatory qHTS for agonist of cAMP-regulated guanine nucleotide exchange factor 3 (EPAC1) (AID 1645881).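 For activation: EPAC1 catalysed release of BODIPY-GDP from Rap1B seen as fluorescence loss; 100% = effect of cAMP agonist control.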 Note: nearly all actives have a fitted effect of over 75% in size. Note: potency is the fitted concentration of half-maximal effect. A general note: In qHTS, concentration-response curves come from the screen itself.
The target in experiment [3] is Rap guanine nucleotide exchange factor 4 (Homo sapiens) (UniProt Q8WZA2). As to the kind of experiment: Confirmatory qHTS for agonist of cAMP-regulated guanine nucleotide exchange factor 4 (EPAC2) (AID 1645884). For activation: % is set by controls: 0 for no effect and ±100 for the full control effect.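 Note: nucleotide exchange releases bodipy-GDP from Rap1 and this lowers its fluorescence; nearly all actives have a fitted effect of over 65% in size.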 Note: potency is the fitted concentration of half-maximal effect.
Experiment [4] shares this target. Briefly: Confirmatory qHTS for antagonist of cAMP-regulated guanine nucleotide exchange factor 4 (EPAC2) (AID 1645885). For activity change, negative = inhibition: % is set by controls: 0 for no effect and ±100 for the full control effect. Note: nearly all actives have a fitted effect of over 25% in size. Note: potency is the fitted concentration of half-maximal effect.
Experiment [5] addresses Rap guanine nucleotide exchange factor 3 (Homo sapiens) (UniProt O95398). Briefly: Counterscreen qHTS for antagonist of cAMP-regulated guanine nucleotide exchange factor 3 (EPAC1) (AID 1645888). Note: % of control where 0% means no effect. The gist of the method: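 Rap1B–BODIPY-GDP (250 nM) with 50 uM GDP; compounds pin-transferred to 9.74 nM–152 uM final (activator) or from 7.32 nM upwards (inhibitor). Fluorescence Ex/Em 480/540 nm read at 5 and 30 min, then after adding cAMP or buffer, at room temperature.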
For orientation: The purpose of a counterscreen is to sort out artefacts and off-target activity.

Records with an inconclusive call do not appear. Values without a mark were called inactive. Calls of active or inactive are those of the source. Calls come from the whole dose curve; as a rule, active = well fitted curve in the direction sought with a large enough effect; inconclusive = small, poorly fitted or top-dose-only effect, or another doubt; inactive = no such curve, though single readings can be large; an effect the other way counts as inactive or inconclusive.

Rap guanine nucleotide exchange factor 3 (Homo sapiens), sequence (O95398 whole entry, looked up): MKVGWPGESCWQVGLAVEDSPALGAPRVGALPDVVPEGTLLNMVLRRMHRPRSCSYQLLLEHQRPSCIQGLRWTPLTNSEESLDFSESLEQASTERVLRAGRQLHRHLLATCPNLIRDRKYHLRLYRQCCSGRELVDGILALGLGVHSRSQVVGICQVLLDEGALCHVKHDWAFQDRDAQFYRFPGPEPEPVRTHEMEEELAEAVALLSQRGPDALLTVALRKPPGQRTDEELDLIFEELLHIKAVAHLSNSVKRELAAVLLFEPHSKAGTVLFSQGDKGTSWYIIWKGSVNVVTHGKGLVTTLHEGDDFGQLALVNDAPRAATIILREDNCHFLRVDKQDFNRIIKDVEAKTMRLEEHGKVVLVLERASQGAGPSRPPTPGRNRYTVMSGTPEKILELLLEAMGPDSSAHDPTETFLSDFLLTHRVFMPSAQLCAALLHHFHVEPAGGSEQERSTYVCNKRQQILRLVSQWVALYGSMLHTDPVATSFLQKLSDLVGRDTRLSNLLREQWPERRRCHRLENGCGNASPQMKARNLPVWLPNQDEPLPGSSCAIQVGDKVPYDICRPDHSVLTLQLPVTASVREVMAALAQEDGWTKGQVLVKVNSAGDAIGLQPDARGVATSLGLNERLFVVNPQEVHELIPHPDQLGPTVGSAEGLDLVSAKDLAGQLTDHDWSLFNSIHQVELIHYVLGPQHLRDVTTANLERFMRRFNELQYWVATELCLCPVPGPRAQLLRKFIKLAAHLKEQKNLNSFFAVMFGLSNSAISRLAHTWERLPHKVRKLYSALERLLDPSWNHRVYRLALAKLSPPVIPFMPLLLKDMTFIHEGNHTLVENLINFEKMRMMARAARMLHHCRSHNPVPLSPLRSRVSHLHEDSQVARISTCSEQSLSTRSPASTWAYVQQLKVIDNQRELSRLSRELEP
Rap guanine nucleotide exchange factor 4 (Homo sapiens), sequence (Q8WZA2 whole entry, looked up): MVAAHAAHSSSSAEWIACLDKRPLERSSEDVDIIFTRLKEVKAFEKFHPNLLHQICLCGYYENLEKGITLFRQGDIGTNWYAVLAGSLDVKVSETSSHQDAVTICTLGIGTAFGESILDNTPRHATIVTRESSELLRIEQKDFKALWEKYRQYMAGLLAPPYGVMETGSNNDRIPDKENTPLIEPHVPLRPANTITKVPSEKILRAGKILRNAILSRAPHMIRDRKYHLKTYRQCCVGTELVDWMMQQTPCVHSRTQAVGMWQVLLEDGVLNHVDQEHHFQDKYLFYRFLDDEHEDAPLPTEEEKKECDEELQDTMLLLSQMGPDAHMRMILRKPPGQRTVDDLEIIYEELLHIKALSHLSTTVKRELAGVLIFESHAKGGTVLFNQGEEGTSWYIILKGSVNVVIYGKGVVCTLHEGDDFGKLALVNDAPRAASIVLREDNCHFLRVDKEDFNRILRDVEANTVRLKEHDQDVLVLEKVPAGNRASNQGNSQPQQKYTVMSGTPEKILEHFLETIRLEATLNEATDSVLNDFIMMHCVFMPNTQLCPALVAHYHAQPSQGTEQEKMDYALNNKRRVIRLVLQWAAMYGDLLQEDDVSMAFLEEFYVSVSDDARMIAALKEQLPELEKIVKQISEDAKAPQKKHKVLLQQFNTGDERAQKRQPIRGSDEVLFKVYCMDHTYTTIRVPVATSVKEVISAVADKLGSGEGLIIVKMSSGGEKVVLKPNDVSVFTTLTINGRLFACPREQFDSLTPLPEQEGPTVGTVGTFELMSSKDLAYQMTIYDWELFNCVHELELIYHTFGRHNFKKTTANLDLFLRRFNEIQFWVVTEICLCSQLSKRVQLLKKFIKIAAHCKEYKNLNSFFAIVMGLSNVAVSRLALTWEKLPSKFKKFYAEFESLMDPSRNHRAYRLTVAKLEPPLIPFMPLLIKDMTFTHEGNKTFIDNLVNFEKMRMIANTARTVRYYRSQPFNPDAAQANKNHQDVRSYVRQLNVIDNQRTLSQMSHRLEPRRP

Regarding `CC(C)CC1C(=O)N(Cc2cn(CCC3OCCCO3)nn2)CCS(=O)(=O)N1Cc1ccc(-c2ccc(F)cc2)cc1` (stereo not given), the Potency result in experiment [1], in experiment [2], in experiment [3] and in experiment [4] was “inactive” each time.

With `COc1cccc(C(=O)N(Cc2cc3ccc(C)cc3nc2N(C)C)C2CC2)c1OC`, the Potency result in experiment [1], in experiment [2] and in experiment [3] was “inactive” in each case. For the same compound, the Potency in experiment [4] was 17.5 µM (active).

Consider `CN(C)CCNC(=O)c1cccc(-c2cnc3c(NC=O)cc(-c4cccc(C(F)(F)F)c4)cn23)c1`, for which the Potency entry in experiment [1], in experiment [2], in experiment [3] and in experiment [4] was “inactive” each time.

In the case of `Cc1nc(C)n(CC(=O)NCC2Cc3cc(-c4cccc(OC(F)(F)F)c4)ccc3O2)n1` (stereo not given), the Potency entry in experiment [1], in experiment [2] and in experiment [3] was “inactive” throughout. Besides, the Potency in experiment [4] is 44.1 µM (active).

In the case of `COC(=O)c1cc(CNC(=O)c2ccccn2)cc(NC(=O)c2ccccc2OC)c1`, the Potency entry in experiment [1], in experiment [2], in experiment [3] and in experiment [4] was “inactive” in each case.

In the case of `CCCCN(C(=O)CSc1n[nH]c(-c2ccc(C)cc2)n1)c1c(N)n(CCCC)c(=O)[nH]c1=O`, the Potency result in experiment [1], in experiment [2], in experiment [3] and in experiment [4] was “inactive” in each case.

For `C#C[C@]1(OC(C)=O)CCC2C3CCC4=CC(=O)CC[C@@H]4C3CC[C@@]21C` (stereo not given in full), the Potency entry in experiment [1], in experiment [2] and in experiment [3] was “inactive” each time. Besides, the Potency in experiment [4] was 39.3 µM (active).

On to `CCOC(=O)C1CCCN(c2cc(=O)n(C3CCCCC3)c(=O)[nH]2)C1` (stereo not given), for which the Potency result in experiment [1], in experiment [2], in experiment [3] and in experiment [4] was “inactive” throughout.

With `CC/C(=C/c1ccccc1OC)c1cc(-c2ccccc2)cc2oc3ccccc3c12`, the Potency entry in experiment [1], in experiment [2], in experiment [3] and in experiment [4] was “inactive” each time.

As to `Cc1cc(N(C)C)cc(C)c1/C=C/c1ccnc2ccccc12`, the Potency result in experiment [1], in experiment [2] and in experiment [3] was “inactive” each time. In experiment [4], the Potency is 13.9 µM (active).

Regarding `COc1ccc(-c2nc3cc(C)ccc3cc2CN(C(=O)c2cccs2)C2CC2)cc1OC`, the Potency entry in experiment [1], in experiment [2] and in experiment [3] was “inactive” in each case. The Potency in experiment [4] was 49.4 µM (active).

Consider `Oc1ccc(-c2c(-c3ccsc3)sc3ccccc23)cc1`, for which the Potency entry in experiment [1], in experiment [2] and in experiment [4] was “inactive” in each case. Also, the activation in experiment [3] was 2.53% [at 17.1 µM, percent relative to cAMP agonist control]. For the same compound, in experiment [5], the activity change, negative = inhibition was -8.26% [at 30.8 µM].

Turning to `COc1cccc(-c2nc3cc(SC)ccc3cc2CN(C(=O)c2csc(C)n2)C2CC2)c1`, the Potency entry in experiment [1], in experiment [2] and in experiment [3] was “inactive” in each case. In experiment [4], the Potency is 11.1 µM (active).

With `C(=C\c1nccc2ccccc12)/c1ccc(N2CCOCC2)cc1`, the Potency result in experiment [1], in experiment [2], in experiment [3] and in experiment [4] was “inactive” in each case.

For `CCC(C(=O)Nc1cc(OC)ccc1OC)n1nc(-c2ccccc2)c2c(c1=O)CCCC2` (stereo not given), the Potency result in experiment [1], in experiment [2], in experiment [3] and in experiment [4] was “inactive” throughout.

Consider `COC(=O)C(Cc1ccc(O)cc1)NC(=O)CCc1nc2ccccc2s1` (stereo not given), for which the Potency entry in experiment [1], in experiment [2], in experiment [3] and in experiment [4] was “inactive” throughout.

On to `O=C(O)c1ccccc1N/N=C/C1=C(N2CCOCC2)C(=C\c2ccccc2)/CC1`, for which the Potency in experiment [1] was 67.5 µM (active). Further, the Potency result in experiment [2], in experiment [3], in experiment [4] and in experiment [5] was “inactive” throughout.

For `Cc1ccc(C(NC(=O)C(C)C)c2cc([N+](=O)[O-])c3cccnc3c2O)cc1` (stereo not given), in experiment [1], the Potency is 35.5 µM (active). Moreover, the Potency result in experiment [2] and in experiment [4] was “inactive” in each case. For the same compound, in experiment [3], the activation is 0.958% [at 17.1 µM, percent relative to cAMP agonist control]. In addition, in experiment [5], the activity change, negative = inhibition is -17.2% [at 30.8 µM].

Consider `COc1ccc(C2=NN(c3nc4ccccc4s3)C(=O)C2)cc1`, for which the Potency in experiment [1] was 75.7 µM (active). The Potency entry in experiment [2], in experiment [3], in experiment [4] and in experiment [5] was “inactive” each time.

In the case of `CN(Cc1ccccc1F)c1nc(-c2cccs2)nc2ccccc12`, the Potency result in experiment [1], in experiment [2] and in experiment [4] was “inactive” in each case. The activation in experiment [3] is 0% [at 17.1 µM, percent relative to cAMP agonist control]. Further, the activity change, negative = inhibition in experiment [5] is -18.6% [at 30.8 µM].

On to `O=S(=O)(c1cc(O)ccc1O)c1cccc2c(S(=O)(=O)c3cc(O)ccc3O)cccc12`, for which the Potency in experiment [1] is 44.7 µM (active). In addition, the Potency entry in experiment [2] and in experiment [4] was “inactive” in each case. Also, the activation in experiment [3] is 5.63% [at 17.1 µM, percent relative to cAMP agonist control]. The activity change, negative = inhibition in experiment [5] is -9.89% [at 30.8 µM].

With `Cc1ccc(C)c(S(=O)(=O)N2CCN(C(=O)CCCc3c[nH]c4ccccc34)CC2)c1`, the Potency result in experiment [1], in experiment [2] and in experiment [4] was “inactive” in each case. The activation in experiment [3] is 2.96% [at 17.1 µM, percent relative to cAMP agonist control]. Also, the activity change, negative = inhibition in experiment [5] was -6.79% [at 30.8 µM].

Turning to `CCOc1ncccc1C(=O)Nc1ccc(C)c(S(=O)(=O)N2CCCCCC2)c1`, the Potency result in experiment [1], in experiment [2], in experiment [3], in experiment [4] and in experiment [5] was “inactive” throughout.

With `O=C(N/N=C/c1ccc(F)cc1)c1cc(-c2ccco2)nc2ccccc12`, the Potency in experiment [1] was 16.9 µM (active). Also, the Potency result in experiment [2], in experiment [3], in experiment [4] and in experiment [5] was “inactive” in each case.

As to `N#C/C(=C/c1ccc(N2CCOCC2)o1)C(=O)Nc1ccccc1`, the Potency result in experiment [1] and in experiment [5] was “inactive” each time. In addition, the Potency in experiment [2] was 112 µM (active); in experiment [3], 100 µM (active); in experiment [4] it was 75.7 µM (active).
